# Results taken from PubChem BioAssay AID652017 (The Scripps Research Institute Molecular Screening Center, 2013).
# Screen size: about 370,000 compounds; about 3,800 (1%) were called active. No stated cut-off is given here; in the data, active means activation above about 7.8%; inactive means the rest. Shown is part of a subset that was picked to be rich in actives.
# Assay: SMARCA2 (BRM) function activators, primary screen, cell-based, luminescence, high throughput (AID 652017);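 further: 0% = vehicle wells and 100% = reference activator wells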
# Settings: MG213 cells, MMTV-luciferase reporter, dexamethasone, overnight; at 9.1 µM; active compounds read high
row,SMILES,activation
1,Cc1[nH]n(C)c(=O)c1C(=O)c1c(-c2c(Cl)cccc2Cl)noc1C,-2.74% (inactive)
2,CC1=CC(=O)C=CC1(C)C(Cl)(Cl)Cl (configuration not stated),-0.07% (inactive)
3,CCCC[C@H]1C2CC(OC(=O)NCc3ccccc3)C(C2)[C@H]2CCCCN21 (some centres not stated),-0.93% (inactive)
4,CC1CCCCN1C(=S)NCc1ccccc1 (configuration not stated),8.25% (active)
5,COC(=O)c1ccc(/C=C/c2c(-c3ccc(OC)cc3)sc3ccccc23)cc1,3.05% (inactive)
6,Cc1c(C(C)c2ccccc2O)[nH]c2ccccc12 (configuration not stated),-2.39% (inactive)
7,C/C(CC(=O)NC(C)(C)C)=N\NC(=O)c1ccco1,8.95% (active)
8,CCOc1ccc(NC(=S)N2CCC(N(C)CC3CCCO3)CC2)cc1 (configuration not stated),4.49% (inactive)
9,COc1cccc(N2CCN(CC(=O)N(C)Cc3ccc(F)cc3)CC2)c1,-2.95% (inactive)
10,Cc1ccc(-c2nc3ccc(Cl)cn3c2Cc2ccccc2)cc1,10.1% (active)
11,O=C1Nc2ccccc2OC1CC(=O)N1CCCCCCC1 (configuration not stated),0.95% (inactive)
12,COC(=O)[C@]12C[C@H](CC(=O)NCc3ccccc3)C(=O)N(CCc3ccc(OC)c(OC)c3)C1=C[C@H](C(C)(C)C)O[C@@H]2C,-3.03% (inactive)
13,Cc1cc(O)c(NC(=O)c2ccc(C)c([N+](=O)[O-])c2)cc1C,9.28% (active)
14,O=C(NCc1cccs1)C1CCCN(S(=O)(=O)c2ccc([N+](=O)[O-])cc2)C1 (configuration not stated),0.22% (inactive)
15,O=C(Nc1cccc(Cl)c1)OC1CC2CC1[C@H]1CCCCN1[C@H]2Cc1ccccc1 (some centres not stated),-2.01% (inactive)
16,COc1cc(NC(=O)C2CCCN(S(=O)(=O)c3ccc(C(C)(C)C)cc3)C2)cc(OC)c1 (configuration not stated),2.08% (inactive)
17,C=CCn1c(SCC(N)=O)nnc1-c1ccccc1OC,-5.95% (inactive)
18,O=C(Nc1nc2ccc(Cl)cc2s1)c1cc(-c2ccc(Cl)cc2)nc2ccccc12,-3.62% (inactive)
19,COc1cc(NC(=O)C2=C(C)OCCS2)c(Cl)cc1C(=O)NCCCN1CCCC(C)C1 (configuration not stated),-0.17% (inactive)

row,SMILES,activation
1,C=CCN1[C@H](CC(C)C)COc2cccc(N3CCCC3)c2S1(=O)=O,-1.47% (inactive)
2,O=C(CSc1n[nH]c(-c2cccnc2)n1)Nc1ccnc2ccccc12,-1.59% (inactive)
3,CCC(=O)Nc1ccc2c(c1)C(=O)N(C)[C@@H]1CC[C@@H](CC(=O)NCCc3ccccc3)O[C@H]1CO2,-2.13% (inactive)
4,C=C(C)C1CC23C(=O)C4(C(=O)c5ccccc5)C[C@@]5(C)CCC(CC2C1(C)C)(C4=O)C35OC (some centres not stated),-5.25% (inactive)
5,CCCCOC(=O)Nc1nnc(CC(=O)NCc2ccccc2)s1,-0.38% (inactive)
6,C=CCn1c(SCC(=O)/C(C#N)=C(\C)N)nc2sc(C)c(C)c2c1=O,-1.26% (inactive)
7,COc1ccccc1C(=O)NC1CCCCN(C(C)C)C1=O (configuration not stated),-0.79% (inactive)
8,CC1CCCCN1C(=O)CCS(=O)(=O)Cc1ccccc1 (configuration not stated),-2.25% (inactive)
9,Cc1cccc(C(=O)Nc2ccc(C(=O)/C=C/c3cccs3)cc2)c1,7.01% (inactive)
10,CCc1nc2ccc(C(=O)NCCNC(C)=O)cn2c1N(CC)Cc1cccc(Br)c1,-2.59% (inactive)
11,CCc1ccc(NC(=O)N2CCc3ccccc3C2)cc1,7.91% (active)
12,CCC(C)c1ccc(NC(=S)N2CCCC2)cc1 (configuration not stated),-0.97% (inactive)
13,CCN(CC)C(=O)CC[C@H]1CC[C@]2(CCCN(Cc3ccc(Cl)cc3)C2)O1,-0.46% (inactive)
14,O=C(OCC(=O)c1cccs1)C1=COCCO1,8.48% (active)
15,O=C(Cc1ccc(Br)cc1)NCCN1CCOCC1,5.26% (inactive)
16,O=C(COC(=O)C1CC2C=CC1C2)Nc1ccccc1 (configuration not stated),-3.49% (inactive)
17,Cc1noc(C)c1/C=N/Nc1ccc2ccccc2n1,9.44% (active)
18,O=C(CSc1nc2sc3c(c2c(=O)n1-c1ccccc1)CCCC3)NN=Cc1ccc(OCc2ccccc2)cc1,-2.96% (inactive)
19,COc1ccc(C(=O)Nc2ccc3c(c2)OCO3)cc1OC,16.7% (active)

row,SMILES,activation
1,CC(C)(C)NC(=O)C(CCc1ccccc1)n1c(=O)c(-c2ccccc2)nc2ccccc21 (configuration not stated),17.1% (active)
2,CC(=O)Nc1ccc(S(=O)(=O)NCC2CCC(C(=O)NCCc3ccccc3)CC2)cc1 (configuration not stated),-3.64% (inactive)
3,C[C@H](C(=O)N(C)c1ccccc1)[C@@H](O)c1ccc(Cl)cc1,-0.55% (inactive)
4,CC(C)CNc1cccc2c1S(=O)(=O)N(Cc1cn(Cc3ccccc3C(F)(F)F)nn1)Cc1ccccc1O2,-2.65% (inactive)
5,O=C(O)CSCc1ccc(C(=O)O)o1,0.73% (inactive)
6,COCc1nc2ccccc2n1Cc1ccccc1Br,-3.44% (inactive)
7,C[C@H]1CCC/C=C/C(=O)c2c(O)cc(O)cc2CC(=O)O1,6.88% (inactive)
8,CCC(=O)OCCCN1C(=O)CCC12CCC(c1ccccc1)CC2 (configuration not stated),-3.5% (inactive)
9,COC(=O)c1ccccc1-n1cc(COC(=O)NCCc2ccccc2)nn1,-2.76% (inactive)
10,CC(=O)c1cccc(-c2cnc3c(NC=O)cc(-c4ccc(N5CCN(C)CC5)cc4)cn23)c1,16.7% (active)
11,CCc1cc2c(=O)c(-c3nc4ccccc4n3C)c(CCCC(=O)O)oc2cc1OC(=O)C(C)(C)C,-2.32% (inactive)
12,Cc1cc(O)ccc1NC1=CC(=O)CC(C)(C)C1,-2.49% (inactive)
13,Nc1ccc2c(c1)C(=Cc1cccnc1)c1ccccc1-2,0.27% (inactive)
14,Cc1cccc(NC(=S)N2CCC(c3nc4ccccc4s3)CC2)c1,-2.82% (inactive)
15,Cc1noc(C)c1NC(=O)Nc1cccc2c1O[C@H](CN(C)S(=O)(=O)c1c(C)noc1C)[C@@H](C)CN([C@H](C)CO)C2=O,2.13% (inactive)
16,COc1cccc(CNC(=O)CNS(=O)(=O)c2ccc3nc(C)sc3c2)c1OC,-2.54% (inactive)
17,O=C(CSc1nc2ccccc2nc1N1CCCCC1)N1CCN(S(=O)(=O)c2cccc([N+](=O)[O-])c2)CC1,5.57% (inactive)
18,Cc1ccc(C)c(C(C)NC(=O)C2CCCO2)c1 (configuration not stated),-1.74% (inactive)
19,C=C(C)C#CC(Cc1ccccc1)NCC1CC1 (configuration not stated),-5.21% (inactive)
